Experimental data as given in PubChem BioAssay (Tox21).
Inconclusive results are not listed. Activity calls are given as the source filed them. Unless noted, the call rests on the fitted dose curve.

How the values were obtained:
[1] = qHTS assay to identify small molecule antagonists of the vitamin D receptor (VDR) signaling pathway - cell viability counter screen (AID 743225; active means well fitted curve in the direction sought with a large enough effect in the repeat runs; an effect the other way counts as inactive or inconclusive; further: on the % scale 0 is the no-effect control and ±100 the full control effect; nearly all actives have a fitted effect of over 50% in size)
In short: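 Cytotoxicity toward the VDR-bla HEK 293T line was scored by ATP-based CellTiter-Glo luminescence, read in the wells already used for the beta-lactamase readout after 16 h compound treatment under 3 nM 1-alpha,25-dihydroxyvitamin D3 stimulation.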

[2] = qHTS assay to identify small molecule agonists of the NFkB signaling pathway (AID 1159509; active means well fitted curve in the direction sought with a large enough effect in the signal ratio in the repeat runs, not every such curve was filed as active; the % refers to the signal ratio; further: series mostly up to about 61 µM; on the % scale 0 is the no-effect control and ±100 the full control effect)
In short: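 After overnight attachment, reporter cells received test compounds, DMSO or positive controls and were incubated 5 hr at 37 C. FRET substrate was then added for 1.5 hr at room temperature before dual-emission fluorescence reading.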

[3] = qHTS assay to identify small molecule agonists of the NFkB signaling pathway - cell viability counter screen (AID 1159515); further: series mostly up to about 61 µM; on the % scale 0 is the no-effect control and ±100 the full control effect; nearly all actives have a fitted effect of over 55% in size
In short: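 NFkB-bla ME-180 cells, 2,000/well, were plated overnight at 37 C, 5% CO2, then exposed to compounds in DMSO for 5 hr. After the bla FRET read, CellTiter-Glo was added to the same wells; luminescence was read after 30 min at room temperature.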

[4] = qHTS assay to identify small molecule agonists of the endoplasmic reticulum stress response signaling pathway (AID 1159516; active means well fitted activation curve with a large enough effect in the signal ratio in the repeat runs, not every such curve was filed as active; the % refers to the signal ratio; further: on the % scale 0 is the no-effect control and ±100 the full control effect)
In short: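 CellSensor ESRE-bla HeLa cells, carrying a beta-lactamase reporter driven by the ER stress response element, were plated overnight and exposed to compounds for 5 hr at 37 C. Reporter activity was read as FRET substrate fluorescence after 2 hr at room temperature.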

[5] = qHTS assay to identify small molecule agonists of the endoplasmic reticulum stress response signaling pathway - cell viability counter screen (AID 1159517); further: series mostly up to about 61 µM; on the % scale 0 is the no-effect control and ±100 the full control effect; nearly all actives have a fitted effect of over 50% in size
In short: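 Cells, HeLa ESRE-bla; density, 1,500/well; dosing, 5 hr at 37 C, 5% CO2; readout, CellTiter-Glo luminescence after 30 min RT.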

[6] = qHTS assay to identify small molecule antagonists of the retinoid-related orphan receptor gamma (ROR-gamma) signaling pathway - cell viability counter screen (AID 1159520; active means well fitted curve in the direction sought with a large enough effect in the repeat runs; an effect the other way counts as inactive or inconclusive; further: on the % scale 0 is the no-effect control and ±100 the full control effect; nearly all actives have a fitted effect of over 50% in size)
In short: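 Cytotoxicity was read from cellular ATP (CellTiter-Glo luminescence) after 16 hr at 37 C with 1 uM doxycycline induction. The inducer was added 2 hr after compound transfer to Tet-on ROR gamma CHO cells.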

[7] = biological target: Nuclear receptor ROR-gamma (Homo sapiens) (UniProt P51449); test: qHTS assay to identify small molecule antagonists of the retinoid-related orphan receptor gamma (ROR-gamma) signaling pathway (AID 1159521; active means well fitted curve in the direction sought with a large enough effect in the repeat runs; an effect the other way counts as inactive or inconclusive;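 further: CHO cells with doxycycline inducible ROR-gamma driving an RORE luciferase reporter; top concentration of the series differs between compounds; on the % scale 0 is the no-effect control and ±100 the full control effect; nearly all actives have a fitted effect of over 50% in size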)
In short: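 Readout: ONE-Glo luciferase luminescence, 30 min at room temperature. System: Tet-on RORγ CHO, RORE-LUC. Sequence: compound 2 h, doxycycline 1 uM final, 16 h at 37 C.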

[8] = qHTS assay to identify small molecule agonists of the AP-1 signaling pathway - cell viability counter screen (AID 1159525); further: nearly all actives have a fitted effect of over 55% in size
In short: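 Luminescent ATP readout (Cell Titer Glo, 30 min RT), normalised to DMSO and tetra n-octyl ammonium bromide controls. Cells were ME-180 AP-1-bla in 0.5% dialyzed FBS Opti-MEM, with a 5 h, 37 °C compound exposure.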

[9] = qHTS assay to identify small molecule agonists of the AP-1 signaling pathway (AID 1159526); further: on the % scale 0 is the no-effect control and ±100 the full control effect
[10] = biological target: Retinoic acid receptor RXR-alpha (Homo sapiens) (UniProt P19793); test: qHTS assay to identify small molecule agonists of the RXR signaling pathway (AID 1159527); further: on the % scale 0 is the no-effect control and ±100 the full control effect; nearly all actives have a fitted effect of over 35% in size
Chain of Retinoic acid receptor RXR-alpha (Homo sapiens) (P19793 whole entry, looked up): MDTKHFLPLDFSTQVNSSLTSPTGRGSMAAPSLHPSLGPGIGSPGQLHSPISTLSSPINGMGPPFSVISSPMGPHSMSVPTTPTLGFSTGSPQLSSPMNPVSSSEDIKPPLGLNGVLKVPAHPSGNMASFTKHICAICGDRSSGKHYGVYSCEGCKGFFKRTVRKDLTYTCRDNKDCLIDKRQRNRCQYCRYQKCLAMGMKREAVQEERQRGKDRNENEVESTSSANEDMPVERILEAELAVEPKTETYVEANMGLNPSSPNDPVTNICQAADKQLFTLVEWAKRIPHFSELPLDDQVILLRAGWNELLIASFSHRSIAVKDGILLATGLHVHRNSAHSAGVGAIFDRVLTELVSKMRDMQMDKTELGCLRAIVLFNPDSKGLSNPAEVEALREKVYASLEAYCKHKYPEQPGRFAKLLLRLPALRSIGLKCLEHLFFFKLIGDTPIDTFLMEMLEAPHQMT
In short: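 Reporter activation is measured as beta-lactamase activity via FRET substrate cleavage (emission 460/530 nm) in HEK 293T cells expressing an RXR-alpha-driven bla construct, following 16 hr compound exposure at 37 C.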

C[Si]1(C)N[Si](C)(C)N[Si](C)(C)N1
inactive: outcome [1] | outcome [2] | outcome [3] | outcome [4] | outcome [5] | outcome [6] | outcome [7] | outcome [8] | outcome [9] | Potency [10]

N#CCCOCCOCCC#N
inactive: outcome [1] | outcome [2] | outcome [3] | outcome [4] | outcome [5] | outcome [6] | outcome [7] | outcome [8] | outcome [9] | Potency [10]

CC(=O)OC(C)c1ccccc1 (stereo not given)
inactive: outcome [1] | outcome [2] | outcome [3] | outcome [4] | outcome [5] | outcome [6] | outcome [7] | outcome [8] | outcome [9] | Potency [10]

Cc1cccc(C(=O)O)c1[N+](=O)[O-]
inactive: outcome [1] | outcome [2] | outcome [3] | outcome [4] | outcome [5] | outcome [6] | outcome [7] | outcome [8] | outcome [9] | Potency [10]

CC1(N)CCC(C(C)(C)N)CC1 (stereo not given)
inactive: outcome [1] | outcome [2] | outcome [3] | outcome [4] | outcome [5] | outcome [6] | outcome [7] | outcome [8] | outcome [9] | Potency [10]

CC(=O)OC[C@H]1O[C@@H](OC(C)=O)[C@H](OC(C)=O)[C@@H]1OC(C)=O
inactive: outcome [1] | outcome [2] | outcome [3] | outcome [4] | outcome [5] | outcome [6] | outcome [7] | outcome [8] | outcome [9] | Potency [10]

O=C(O)C(=O)Nc1cccc(-c2nn[nH]n2)c1
inactive: outcome [1] | outcome [2] | outcome [3] | outcome [4] | outcome [5] | outcome [6] | outcome [7] | outcome [8] | outcome [9] | Potency [10]

CC(=O)OCCCc1ccccc1
inactive: outcome [1] | outcome [2] | outcome [3] | outcome [4] | outcome [5] | outcome [6] | outcome [7] | outcome [8] | outcome [9] | Potency [10]

NC(Cc1c[nH]c2ccccc12)C(=O)O (stereo not given)
inactive: outcome [1] | outcome [2] | outcome [3] | outcome [4] | outcome [5] | outcome [6] | outcome [7] | outcome [8] | outcome [9] | Potency [10]

BrC/C=C/CBr
inactive: outcome [1] | outcome [2] | outcome [3] | outcome [4] | outcome [5] | activity, negative = cytotoxicity [6] -4.58% [at 19 µM] | activity change, negative = inhibition [7] -16.8% [at 19 µM] | viability change, negative = cytotoxic [8] 1.78% [at 15.8 µM] | activation [9] -6.33% [at 15.8 µM] | activation [10] 4.67% [at 15.8 µM]

Nc1cc(S(=O)(=O)O)ccc1S(=O)(=O)O
inactive: outcome [1] | outcome [2] | outcome [3] | outcome [4] | outcome [5] | outcome [6] | outcome [7] | outcome [8] | outcome [9] | Potency [10]

CC1=NN(c2ccc(S(=O)(=O)O)cc2)C(=O)C1N=Nc1ccccc1 (stereo not given)
inactive: outcome [1] | outcome [2] | outcome [3] | outcome [4] | outcome [5] | outcome [6] | outcome [7] | outcome [8] | outcome [9] | Potency [10]

O=c1[nH]c(=O)c2ccccc2o1
inactive: outcome [1] | outcome [2] | outcome [3] | outcome [4] | outcome [5] | outcome [6] | outcome [7] | outcome [8] | outcome [9] | Potency [10]

O=C1OC(=O)c2cc(Oc3ccc4c(c3)C(=O)OC4=O)ccc21
inactive: outcome [1] | outcome [2] | outcome [3] | outcome [4] | outcome [5] | outcome [6] | outcome [7] | outcome [8] | outcome [9] | Potency [10]

CCc1nccnc1C
inactive: outcome [1] | outcome [2] | outcome [3] | outcome [4] | outcome [5] | outcome [6] | outcome [7] | outcome [8] | outcome [9] | Potency [10]

CN=C(NC#N)NCCSCc1csc(N=C(N)N)n1
inactive: outcome [1] | outcome [2] | outcome [3] | outcome [4] | outcome [5] | outcome [6] | outcome [7] | outcome [8] | outcome [9] | Potency [10]

CC(=O)OCC(=O)[C@@]1(O)[C@H](OC(C)=O)C[C@H]2[C@@H]3CCC4=CC(=O)C=C[C@]4(C)[C@@]3(F)[C@@H](O)C[C@@]21C
inactive: outcome [1] | outcome [2] | outcome [3] | outcome [4] | outcome [5] | outcome [6] | outcome [7] | outcome [8] | outcome [9] | Potency [10]

CCCCCCCCCCCCCCCCI
inactive: outcome [1] | outcome [2] | outcome [3] | outcome [4] | outcome [5] | activity, negative = cytotoxicity [6] -0.188% [at 19 µM] | activity change, negative = inhibition [7] 2.8% [at 19 µM] | viability change, negative = cytotoxic [8] -11.4% [at 15.8 µM] | activation [9] -9.43% [at 15.8 µM] | activation [10] 7.13% [at 15.8 µM]

Cc1nc2n(c(=O)c1CCN1CCC(C(=O)c3ccc(F)cc3)CC1)CCS2
inactive: outcome [1] | outcome [2] | outcome [3] | outcome [4] | outcome [5] | outcome [6] | outcome [7] | outcome [8] | outcome [9] | Potency [10]

CCOC(=O)CCc1ccccc1
inactive: outcome [1] | outcome [2] | outcome [3] | outcome [4] | outcome [5] | outcome [6] | outcome [7] | outcome [8] | outcome [9] | Potency [10]

Cc1nc([N+](=O)[O-])cn1-c1ccc([N+](=O)[O-])cc1
inactive: outcome [1] | outcome [2] | outcome [3] | outcome [4] | outcome [5] | outcome [6] | outcome [7] | outcome [8] | outcome [9] | Potency [10]

CCC(=O)c1ccc(O)cc1
inactive: outcome [1] | outcome [2] | outcome [3] | outcome [4] | outcome [5] | outcome [6] | outcome [7] | outcome [8] | outcome [9] | Potency [10]

NC(=O)NC(=O)Cc1ccccc1
inactive: outcome [1] | outcome [2] | outcome [3] | outcome [4] | outcome [5] | outcome [6] | outcome [7] | outcome [8] | outcome [9] | Potency [10]
